Tested on: TLK2
Conditions: concentration: 1 μM, replicates: in singlicate; n = 1
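Further: KINOMEscan kinase panel screen.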

| Compound | %Inh [%] |
| --- | --- |
| Cn1cc(-c2ccc3c(c2)CCN3C(=O)Cc2cccc(Cl)c2)c2c(N)ncnc21 [GSK2606590] | 0 |
| COc1ccc(-c2coc3ccc(-c4nnc(SCc5ccc(OC)c(C(F)(F)F)c5)o4)cc23)cc1 | 0 |
| CCS(=O)(=O)c1ccc(OC)c(Nc2nccc(-c3c(-c4cccc(NC(=O)c5c(F)cccc5F)c4)nn4ncccc34)n2)c1 [GSK326180] | 0 |
| O=C(Nc1cccc(-c2nn3ccccc3c2-c2ccnc(Nc3cccc(C(F)(F)F)c3)n2)c1)c1c(F)cccc1F [GSK292658] | 0 |
| NCCCC(NC(=O)c1cc(Br)c(-c2ccnc3[nH]ccc23)s1)c1ccccc1.O=C(O)C(F)(F)F.O=C(O)C(F)(F)F (stereo not shown) [GSK1287544] | 0 |
| CC(=O)Nc1nc2cnc(Nc3cc(NC(=O)c4cccc(C5(C#N)CC5)c4Cl)ccc3C)nc2s1 | 0 |
| COc1ccc(CNC(=O)NC2CCN(c3ccnc(Nc4ccc(F)cc4)n3)CC2)cc1 [GSK1379788] | 0 |
| Clc1ccc(-c2nn3ncccc3c2-c2ccnc(Nc3ccc4c(c3)OCCO4)n2)cc1 [GW829116] | 0 |
| CC(C)(C)c1ccc2nccc(Nc3cccc(O)c3)c2c1 [GW856795] | 0 |
| COc1cc(Nc2nccc(N3CCC(NC(=O)Nc4cccc(C(C)=O)c4)C3)n2)cc(OC)c1OC (stereo not shown) [GSK1379753] | 0 |
| COc1cc(Nc2nccc(-c3c(-c4cccc(NC(=O)c5c(F)cccc5F)c4)nn4ccccc34)n2)cc(OC)c1OC [GSK323521] | 0 |
| COc1cccc(NC(=O)NC2CCN(c3ccnc(Nc4cc(OC)c(OC)c(OC)c4)n3)C2)c1 (stereo not shown) [GSK1379763] | 0 |
| O=C(O)C(F)(F)F.O=C(O)C(F)(F)F.O=c1[nH]ccc2nc(N[C@@H]3CCCNC3)nc(Nc3ccc(S(=O)(=O)N4CCOCC4)cc3)c12 [GSK2177277] | 98.2 |
| CCCCc1nn2ncccc2c1-c1ccnc(Nc2ccc(N3CCN(C)CC3)cc2)n1 [GW684941] | 0 |
| CN(c1ccc(NC(=O)Nc2cc(C(F)(F)F)ccc2F)cc1)c1ccnc(Nc2ccc(S(N)(=O)=O)cc2)n1 [GW809893] | 0 |
| Nc1ncc(-c2cccnc2)c2scc(-c3ccc4c(c3)CCN4C(=O)Cc3ccccc3)c12 [GSK683281] | 0 |

| Compound | %Inh [%] |
| --- | --- |
| Cc1ccc(C(=O)Nc2ccc(Nc3ccnc4cc(-c5nccs5)ccc34)cc2O)cc1.Cl [GW494702] | 0 |
| COc1cc(Nc2nccc(N3CCC(NC(=O)c4cc5ccccc5s4)C3)n2)cc(OC)c1OC (stereo not shown) [GSK1379760] | 18 |
| O=C(Nc1cccc(-c2nn3ccccc3c2-c2ccnc(Nc3cccc(F)c3)n2)c1)c1c(F)ccc(F)c1Cl [GSK357952] | 0 |
| CN(C)Cc1ccc(-c2ccc3c(Nc4ccc(Oc5ccccn5)cc4)ccnc3c2)o1 [GW567148] | 0 |
| CNC(=O)c1ccccc1Nc1nc(Nc2ccc(N3CCOCC3)cc2)ncc1Cl.Cl [GSK1576028] | 57 |
| Cl.Cl.NCC(NC(=O)c1cc(-c2ccccc2)c(-c2ccnc3[nH]ccc23)s1)c1ccccc1 (stereo not shown) [GSK1321561] | 0 |
| COc1ccc(Nc2nccc(N3CCC(NC(=O)Nc4cccc(OC)c4)C3)n2)cc1 (stereo not shown) [GSK1379742] | 0 |
| COC(=O)Nc1nc2cc(Oc3ccc(NC(=O)Nc4cc(C(F)(F)F)ccc4F)cn3)ccc2[nH]1.Cl.Cl [GW681170] | 0 |
| O=C(Nc1n[nH]c2cc(-c3ccoc3)ccc12)C1CC1 [SB-738481] | 0 |
| CSc1cccc2c(-c3ccncn3)c(-c3ccc(F)cc3)nn12 [GW514786] | 0 |
| c1ccc(Oc2ccc(Nc3ccnc4cc(-c5ccc(CNCCN6CCOCC6)o5)ccc34)cc2)nc1 [GW567145] | 0 |
| Nc1ncnc2c1nc(-c1ccccc1)n2-c1ccccc1 [SKF-97293] | 19 |
| Cl.c1ccc(-c2ccc3c(Nc4ccc5[nH]ccc5c4)ccnc3c2)nc1 [GW440138] | 0 |
| Cl.NC(=O)c1cccc(Nc2nccc(Nc3ccc(Oc4c(Cl)cccc4Cl)c(Cl)c3)n2)c1 [GW659009] | 0 |
| Cc1occc1-c1ncc(OC[C@@H](N)Cc2c[nH]c3ccccc23)cc1-c1ccc2[nH]nc(C)c2c1.O=C(O)C(F)(F)F [GSK682037] | 0 |

Source: publication PMC5540273 (PLoS ONE, 2017)
